We go through ten compounds from PubChem BioAssay.

Results filed as inconclusive are left out. Active and inactive are the calls of the source.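 Rule for the calls, unless noted: active = growth inhibition above 25% in both replicates, a cutoff set 3 SD above the mean; inconclusive = above 25% in only one replicate; inactive = the rest.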

The nature of assay [1]: reducers of endogenous Her2 protein level, primary screen, SKBR3 breast tumor cells, AlphaScreen, ATP viability (AID 461;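 active = Her2 level under about 52% in both replicate screens, with viability over 70% of control, limit read from the data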;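 for Her2 level: lower value means less Her2 protein in the cells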;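 for viability: percent of carrier control wells set as 100% viability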). The following applies: 18-24 h, measured here: SKBR3 viability, ATP luminescence, at 10 µM.
For assay [2], the target named is Receptor tyrosine-protein kinase erbB-2 (Homo sapiens) (UniProt P04626). Described as above. The following applies: 18-24 h, at 10 µM, stronger effect = lower value.
The nature of assay [3]: SK-BR-3 cell growth inhibitors, pilot screen, 24 h, human (AID 572;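 active = viability at or below 10% of carrier control in both of two separate runs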;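 note: compound exposure lasted between 18 and 24 h rather than exactly 24 h; 100% = carrier-treated control wells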). The following applies: SK-BR-3 viability, CellTiter-Glo luminescence, at 10 µM, stronger effect = lower value. (In general: Cellular ATP, detected with luciferase, serves as a proxy for viable cell number.)
Assay [4] can be described thus: HUVEC growth inhibition – cell-based, human, primary screen (AID 575;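 active = viability at or below 30% in both replicate assays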;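 note: 100% = median of untreated cell wells with 0.1% DMSO on each plate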). The conditions noted are these: HUVEC proliferation, CellTiter-Glo luminescence, 72 h; at 10 µM; stronger effect = lower value.
A short description of assay [5]: growth inhibitors of H69AR lung tumor, primary screen, human, duplicate replicates (AID 580;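 active = viability at or under a set limit in both replicates, limit being median viability minus 3 SD, cut at about 48% in these data, passing the limit was not always enough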;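 note: 100% = mean luminescence of untreated wells and 0% = no signal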). The conditions noted are these: H69AR lung tumor cells viability, ATP luminescence, 72 h; at 10 µM; stronger effect = lower value.
The nature of assay [6]: reversal of MRP1-mediated doxorubicin resistance, pilot screen, H69AR cells, doxorubicin co-treatment (AID 601;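 active = viability loss from added drug above about 55%, and viability with drug at most 40%, in both replicates, limit read from the data, passing the limit was not always enough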). The conditions noted are these: CellTiter-Glo, 72 h, at 10 µM; for differential viability (reversal): stronger effect = higher value.
Assay [7] can be described thus: 384-well plate pilot, post-Golgi transport modulator project, inhibition of yeast transport mutant growth (AID 636; in the data active = inhibition above about 31%). The following applies: absorbance 615 nm, about 18 h, stronger effect = higher value.
Assay [8] can be described thus: growth suppression of yeast trafficking mutant, preliminary HTS, modulators of trafficking downstream of Golgi apparatus project, 1536-format plate, OD 615 nm (AID 637; in the data active = inhibition above about 30%). The conditions noted are these: yeast transport mutant growth, absorbance 615 nm, 18 h; stronger effect = higher value.
A short description of assay [9]: OD615 S. cerevisiae growth inhibition, permissive medium, pilot counter-assay, permissive growth control for S. cerevisiae lifespan shortening project (AID 705). The conditions noted are these: OD615, 24 h, at 10 µM, stronger effect = higher value.
A short description of assay [10]: Restrictive medium S. cerevisiae growth inhibition, OD615, pilot screen of yeast lifespan reduction project, restrictive growth control (AID 706;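 active = growth inhibition above a set limit, 3 SD over mean compound inhibition, in both replicates, cut at about 43% in these data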;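 note: modified DeaD lifespan yeast strain shifted to restrictive glucose medium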). The following applies: OD615, 48 h, at 10 µM, stronger effect = higher value.
The nature of assay [11]: viability gain of MRP-1-high H69AR cells under doxorubicin, pilot screen, MRP-1 activator project, CellTiter-Glo, duplicate (AID 807;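 active = viability increase at or above a cutoff of the median across tested compounds plus 3 SD, cut at about 8.5% in these data, passing the limit was not always enough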;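 note: compound pretreatment 18-22 h then 72 h combined with doxorubicin; 0% = doxorubicin alone and 100% = vehicle without doxorubicin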). The following applies: H69AR viability with doxorubicin, CellTiter-Glo luminescence; at 10 µM; stronger effect = higher value.
Assay [12] can be described thus: growth suppression of beta-catenin knockout HCT116, pilot screen, human colon tumor cells (AID 823;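 active = cell viability at or below a set limit in both duplicate runs, the limit being the all-compound median minus 4 SD, cut at about 23% in these data, passing the limit was not always enough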;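 note: 0% = wells killed by 20 µM Hyamine and 100% = untreated DMSO cell wells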). The conditions noted are these: CellTiter-Glo, 60 h, at 10 µM, stronger effect = lower value.
Assay [13] is described as follows: growth suppression of PTEN-deleted HCT116, pilot screen, cell-based, HCT116 clonal line, CellTiter-Glo (AID 824;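 active = viability at or below 27.92% in each of two runs, the all-compound median minus 4 SD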;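 note: 0% = 20 µM Hyamine control and 100% = vehicle cell control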). The conditions noted are these: 60 h, at 10 µM, stronger effect = lower value.
The nature of assay [14]: inhibitors of the yeast RAM network, pilot screen, dse1pr::URA3 reporter, 5-FOA selection (AID 869;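 active = inhibition over a set limit, the all-compound mean plus 3 SD, in both replicate runs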;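 note: 0% = DMSO wells with no growth and 100% = 10 µM 1-NA-PP1 with full growth; RAM network block rescues cells from 5-FOA so hits raise OD615 growth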). The following applies: S. cerevisiae dse1pr::URA3 5-FOA growth, OD615, 2 d; at 10 µM; stronger effect = higher value; strain carries analog-sensitive mutant Cbk1 kinase.
Assay [15] in a line: RAM signaling pathway blockade in yeast – S. cerevisiae, Pdr1DBD-CYC8 efflux-inhibited sensitized strain, primary screen (AID 1298;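 active = RAM network inhibition above 8.4% in each of two replicates, 3 SD over the compound average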;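 note: 0% = DMSO untreated cells without growth and 100% = 10 µM 1-NA-PP1 full growth; higher means more yeast growth rescued from 5-FOA killing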). The following applies: S. cerevisiae cbk1-as DSE1-URA3 strain, 5-FOA growth OD615, 2 d; at 50 µM; stronger effect = higher value.
The mark [16] stands for this setting: H69AR cells + 2 uM doxorubicin, measured here: viability with 2 uM doxorubicin, stronger effect = lower value.
Setting [17] is: H69AR cells, compound alone cytotoxicity.

Chain of Receptor tyrosine-protein kinase erbB-2 (Homo sapiens) (P04626 whole entry, looked up): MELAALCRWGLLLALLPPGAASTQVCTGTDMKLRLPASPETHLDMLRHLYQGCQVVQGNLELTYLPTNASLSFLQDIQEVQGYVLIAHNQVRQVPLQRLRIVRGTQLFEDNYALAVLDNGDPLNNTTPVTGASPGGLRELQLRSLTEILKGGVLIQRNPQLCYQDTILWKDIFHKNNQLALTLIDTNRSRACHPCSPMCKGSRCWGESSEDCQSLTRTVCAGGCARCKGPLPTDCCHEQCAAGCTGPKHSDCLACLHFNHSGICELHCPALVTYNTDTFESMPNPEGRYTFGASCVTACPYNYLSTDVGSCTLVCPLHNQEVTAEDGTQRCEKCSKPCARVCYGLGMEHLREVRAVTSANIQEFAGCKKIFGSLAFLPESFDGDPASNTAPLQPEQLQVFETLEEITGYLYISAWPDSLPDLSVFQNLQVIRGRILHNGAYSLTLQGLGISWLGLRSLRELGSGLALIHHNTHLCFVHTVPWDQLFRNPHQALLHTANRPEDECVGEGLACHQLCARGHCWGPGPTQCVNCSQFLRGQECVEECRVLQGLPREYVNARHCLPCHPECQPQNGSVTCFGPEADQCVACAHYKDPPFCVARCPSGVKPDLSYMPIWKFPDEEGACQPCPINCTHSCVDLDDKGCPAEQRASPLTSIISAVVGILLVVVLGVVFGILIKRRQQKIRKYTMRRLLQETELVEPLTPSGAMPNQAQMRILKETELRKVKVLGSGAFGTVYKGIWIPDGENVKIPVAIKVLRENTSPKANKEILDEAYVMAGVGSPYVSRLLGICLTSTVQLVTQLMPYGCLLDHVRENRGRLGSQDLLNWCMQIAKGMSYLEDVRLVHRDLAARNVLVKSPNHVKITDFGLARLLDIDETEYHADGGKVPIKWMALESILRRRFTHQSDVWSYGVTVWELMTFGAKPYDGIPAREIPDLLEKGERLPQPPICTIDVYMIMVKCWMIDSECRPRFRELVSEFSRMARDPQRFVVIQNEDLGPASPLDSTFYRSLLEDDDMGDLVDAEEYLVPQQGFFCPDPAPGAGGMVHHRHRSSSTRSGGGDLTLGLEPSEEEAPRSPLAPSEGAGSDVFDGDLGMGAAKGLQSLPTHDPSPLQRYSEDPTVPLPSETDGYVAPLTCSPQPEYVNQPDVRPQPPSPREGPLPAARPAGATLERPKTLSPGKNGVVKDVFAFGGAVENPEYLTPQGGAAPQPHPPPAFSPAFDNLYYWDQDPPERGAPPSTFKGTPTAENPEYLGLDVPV

As to `CC(=NCC1CCNCC1)C1=C(O)CC(C)(C)CC1=O`, the viability – broadly, a read-out of living cells in per cent, often relative to untreated cells – in assay [1] is 79%; in [3] it was 79% (inactive); in [4], 107% (inactive); in [5], 106% (inactive); in assay [6] (setting [16]) it was 92.4%; in assay [6] (setting [17]), 106%. Moreover, the viability in assay [12] is 91.2% (inactive); in assay [13], 97.3% (inactive). Further, the Her2 level in [2] is 95.5% (inactive). The differential viability (reversal) in assay [6] (H69AR cells + 2 uM doxorubicin) is 13.4% (inactive). In addition, the inhibition – broadly, the drop in the measured response relative to a control, in per cent – was -4.73% (inactive) in [7], 2.3% (inactive) in assay [8] and 0.485% (inactive) in assay [14]. Besides, the values for the growth inhibition in assay [9] and in assay [10] were 10% (inactive) and 5.17% (inactive), respectively. The viability increase in [11] was -2.21% (inactive). In addition, the RAM network inhibition in [15] is -1.02% (inactive).

In the case of `Cc1ccc(C(C)C)c(OCCCN2CC(C)OC(C)C2)c1` (stereo not given), the viability was 98.5% in [1]; 98.5% (inactive) in assay [3]; 101% (inactive) in assay [4]; 89.4% (inactive) in assay [5]; 99% in [6] (setting [16]); 89.4% in assay [6] (setting [17]). Besides, the viability in [12] was 78.5% (inactive); in [13], 89.3% (inactive). Further, the Her2 level in assay [2] was 85% (inactive). Further, in assay [6] (H69AR cells + 2 uM doxorubicin), the differential viability (reversal) is -9.6% (inactive). Moreover, the inhibition is 75.4% (active) in [7], 27.7% (inactive) in assay [8] and 0.705% (inactive) in [14]. Further, the values for the growth inhibition in assay [9] and in assay [10] were -7.86% (inactive) and -13.4% (inactive), respectively. In addition, in assay [11], the viability increase is -2.59% (inactive). Also, the RAM network inhibition in assay [15] is 1.47% (inactive).

With `CC1(C)CC(=O)c2cnc(NC(=O)CCc3ccccc3)nc2C1`, the viability in assay [1] was 93%; in assay [3] it was 93% (inactive); in assay [4], 112% (inactive); in assay [5], 90.2% (inactive); in [6] (setting [16]) it was 89.2%; in assay [6] (setting [17]) it was 90.2%. The figures for the viability in assay [12] and in assay [13] were 97.6% (inactive) and 101% (inactive), respectively. In addition, the Her2 level in assay [2] is 82% (inactive). The differential viability (reversal) in assay [6] (H69AR cells + 2 uM doxorubicin) was 0.98% (inactive). Moreover, the inhibition is -0.65% (inactive) in [7], -4.5% (inactive) in [8] and 1.27% (inactive) in [14]. Moreover, the growth inhibition in assay [9] was -7.5% (inactive); in assay [10], -11.6% (inactive). The viability increase in assay [11] was 1.81% (inactive). Further, the RAM network inhibition in assay [15] was 6.48% (inactive).

Turning to `CCCCN(C)Cc1c(O)ccc2c(-c3ccccc3)cc(=O)oc12`, the viability was 89% in assay [1]; 89% (inactive) in assay [3]; 111% (inactive) in assay [4]; 96.7% (inactive) in assay [5]; 88.6% in assay [6] (setting [16]); 96.7% in [6] (setting [17]). Also, the viability in [12] was 91% (inactive); in [13] it was 93.6% (inactive). Also, in [2], the Her2 level is 102% (inactive). For the same compound, the differential viability (reversal) in assay [6] (H69AR cells + 2 uM doxorubicin) is 8.13% (inactive). Further, the inhibition in assay [7] was -2.7% (inactive); in assay [8], 2.95% (inactive); in assay [14] it was 0.605% (inactive). Besides, the growth inhibition was -4.28% (inactive) in [9] and 2.96% (inactive) in assay [10]. The viability increase in [11] is -2.64% (inactive). The RAM network inhibition in assay [15] was 1.89% (inactive).

`CC12CN3CC(C)(CN(C1)C3c1ccc(Cl)cc1Cl)C2=O` (stereo not given): the viability in assay [1] was 97%; in assay [3], 97% (inactive); in assay [4], 101% (inactive); in [5] it was 80.9% (inactive); in assay [6] (setting [16]), 88.2%; in assay [6] (setting [17]) it was 80.9%. Also, the viability is 93.4% (inactive) in assay [12] and 95.3% (inactive) in assay [13]. The Her2 level in [2] was 102% (inactive). In assay [6] (H69AR cells + 2 uM doxorubicin), the differential viability (reversal) is -7.23% (inactive). Further, the values for the inhibition in assay [7], in assay [8] and in [14] were -2.67% (inactive), -3% (inactive) and 1.56% (inactive), respectively. For the same compound, the growth inhibition is -17.2% (inactive) in [9] and -1.12% (inactive) in assay [10]. In assay [11], the viability increase was -2.71% (inactive). Moreover, the RAM network inhibition in [15] is -0.11% (inactive).

For the compound `Cc1cc2cc(CCNC(=O)CC(C)C)c(=O)[nH]c2cc1C`, the viability in assay [1] was 102%; in [3], 102% (inactive); in assay [4] it was 93.3% (inactive); in assay [5], 90.2% (inactive); in [6] (setting [16]), 89.4%; in assay [6] (setting [17]), 90.2%. Further, the results for the viability in assay [12] and in [13] were 104% (inactive) and 97.7% (inactive), respectively. Besides, in assay [2], the Her2 level was 128% (inactive). Also, the differential viability (reversal) in assay [6] (H69AR cells + 2 uM doxorubicin) was 0.865% (inactive). Further, the inhibition in assay [7] was -3.73% (inactive); in [8], 5% (inactive); in [14], 0.365% (inactive). In addition, the figures for the growth inhibition in assay [9] and in assay [10] were -7.38% (inactive) and -5.57% (inactive), respectively. Besides, the viability increase in assay [11] is -0.47% (inactive). Further, in assay [15], the RAM network inhibition was 0.73% (inactive).

Regarding `N#CCCN1CCN(S(=O)(=O)c2ccc(S(=O)(=O)NC3CCCCC3)cc2)CC1`, the viability is 103% in assay [1]; 103% (inactive) in [3]; 98.9% (inactive) in assay [4]; 100% (inactive) in assay [5]; 87.5% in [6] (setting [16]); 100% in assay [6] (setting [17]). Moreover, the viability in assay [12] is 103% (inactive); in assay [13] it was 97.8% (inactive). The Her2 level in [2] was 105% (inactive). Besides, the differential viability (reversal) in assay [6] (H69AR cells + 2 uM doxorubicin) was 12.5% (inactive). Besides, the inhibition in assay [7] was -2.69% (inactive); in [8], 3.67% (inactive); in [14], 1.02% (inactive). Also, the growth inhibition in assay [9] was -1.9% (inactive); in assay [10], -5.03% (inactive). The viability increase in assay [11] is -0.74% (inactive). In addition, in assay [15], the RAM network inhibition is 5.92% (inactive).

Take `COc1cccc(NC(=O)c2nc3nc(C)cc(C(F)F)n3n2)c1`: the viability is 100% in assay [1]; 100% (inactive) in assay [3]; 93.9% (inactive) in [4]; 84% (inactive) in [5]; 86.8% in assay [6] (setting [16]); 84% in assay [6] (setting [17]). Moreover, the viability in [12] was 107% (inactive); in [13], 101% (inactive). The Her2 level in [2] was 106% (inactive). Also, the differential viability (reversal) in assay [6] (H69AR cells + 2 uM doxorubicin) is -2.74% (inactive). Further, the inhibition in assay [7] is 1.47% (inactive); in [8], 4.5% (inactive); in assay [14] it was 0.62% (inactive). Moreover, the growth inhibition is -11.3% (inactive) in assay [9] and -11.1% (inactive) in [10]. In assay [11], the viability increase is 1.69% (inactive). The RAM network inhibition in assay [15] was -0.33% (inactive).

Regarding `CCCOc1ccc(NC2=CC(=O)CC(C)(C)C2)cc1`, the viability in assay [1] is 100%; in [3], 100% (inactive); in assay [4], 87.2% (inactive); in assay [5] it was 100% (inactive); in assay [6] (setting [16]) it was 93%; in [6] (setting [17]), 100%. Besides, the viability is 95.4% (inactive) in assay [12] and 94.2% (inactive) in assay [13]. The Her2 level in assay [2] is 103% (inactive). Moreover, in [6] (H69AR cells + 2 uM doxorubicin), the differential viability (reversal) is 7.44% (inactive). Moreover, the figures for the inhibition in [7], in assay [8] and in assay [14] were -6.89% (inactive), 2.13% (inactive) and 3.14% (inactive), respectively. The growth inhibition is -2.65% (inactive) in assay [9] and -14.7% (inactive) in [10]. The viability increase in [11] is 1.27% (inactive). Besides, in assay [15], the RAM network inhibition was 6.91% (inactive).

As for `CSc1cccc(NC(=O)C2CCN(S(=O)(=O)c3ccc(F)cc3)CC2)c1`, the viability was 77.5% in [1]; 77.5% (inactive) in assay [3]; 93.7% (inactive) in assay [4]; 84.4% (inactive) in assay [5]; 85.3% in assay [6] (setting [16]); 84.4% in assay [6] (setting [17]). For the same compound, the viability in [12] was 64.3% (inactive); in assay [13] it was 62% (inactive). In addition, the Her2 level in [2] is 70.5% (inactive). Moreover, the differential viability (reversal) in assay [6] (H69AR cells + 2 uM doxorubicin) is -0.92% (inactive). In addition, the inhibition was -7.57% (inactive) in [7], -6.23% (inactive) in assay [8] and 1.71% (inactive) in assay [14]. Also, the growth inhibition was -1.68% (inactive) in assay [9] and -13.7% (inactive) in assay [10]. In assay [11], the viability increase was -4.63% (inactive). Besides, in assay [15], the RAM network inhibition is 7.8% (inactive).
